Reference: PubChem BioAssay AID651814 (National Center for Advancing Translational Sciences (NCATS), 2012)
The campaign covered roughly 2,100 compounds. About 590 (28%) were called active. Not shown: some 42% with an inconclusive outcome. Calls follow the shape of the dose curve; as a rule, active = well fitted inhibition curve with a large enough effect; inconclusive = small, poorly fitted or top-dose-only effect; inactive = flat fitted curve, though single readings scatter. Some of the results follow.

What follows are molecules tested against DNA dC->dU-editing enzyme APOBEC-3F (Homo sapiens) (UniProt Q8IUX4) (assay: qHTS for inhibitors of Vif-A3F interactions: Cherry picks). Conditions: HeLa A3F-eYFP + Vif (tagged APOBEC3F with the HIV-1 protein that degrades it), eYFP fluorescence, 24 h.
Outline: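 HeLa cells stably expressing A3F-eYFP plus Vif, cultured overnight, then exposed to compounds at several concentrations for 24 h at 37 deg C. Reduced Vif-driven degradation read as rising eYFP fluorescence (488 nm ex/500-530 nm em) by laser-scanning cytometry; MG132 as positive control.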
Also: nearly all actives have a fitted effect of over 70% in size.
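For Max response in this document: % of control where 0% means no effect; active compounds raise eYFP fluorescence by blocking Vif-driven A3F loss.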
Potency is read from the fitted curve at half-maximal effect.

DNA dC->dU-editing enzyme APOBEC-3F (Homo sapiens), sequence (Q8IUX4 whole entry, looked up): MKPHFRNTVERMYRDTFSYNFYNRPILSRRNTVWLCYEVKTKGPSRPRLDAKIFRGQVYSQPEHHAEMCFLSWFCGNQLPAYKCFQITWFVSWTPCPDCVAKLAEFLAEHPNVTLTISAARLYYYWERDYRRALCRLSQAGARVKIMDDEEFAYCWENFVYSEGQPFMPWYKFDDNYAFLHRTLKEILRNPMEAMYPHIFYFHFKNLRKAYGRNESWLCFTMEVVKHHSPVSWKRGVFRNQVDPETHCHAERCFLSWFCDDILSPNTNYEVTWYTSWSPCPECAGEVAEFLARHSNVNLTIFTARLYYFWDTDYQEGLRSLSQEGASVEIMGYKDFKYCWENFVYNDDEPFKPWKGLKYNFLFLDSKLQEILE

Max response, inactive:
CC(=O)Nc1ccc(S(=O)(=O)Nc2nc3ccccc3nc2Nc2ccc(N)cc2)cc1 -0.838%
Nc1ccc2nc(-c3ccccc3)c(-c3ccccc3)nc2c1 -17.1%
CC1CC(=O)C2=C(C1)OC(N)=C(C#N)C2c1coc2ccccc2c1=O (stereo not given) -25.1%
Cc1cc(-c2ccccc2)c2c3c(c(-c4ccccc4)n2n1)c(=O)n(C)c(=O)n3C -9.86%
c1cncc(-c2nc(NCc3cccs3)c3ccccc3n2)c1 -5.9%
C=C(C)CNC(=S)N/N=C1\CCCCc2ccccc21 0.867%
CCC(C)Sc1ccc(-c2nc3cc(C)ccn3c2NC2CCCCC2)cc1 (stereo not given) -4.06%
COc1ccc2oc(-c3ccccc3[N+](=O)[O-])cc(=O)c2c1 -28%
CCOc1cc(C(=O)NN=C2CCCC2)cc(OCC)c1OCC -3.9%
COc1ccc(NC(=O)CN2C(=O)C3(SCC(=O)N3c3ccccc3)c3ccccc32)cc1Cl (stereo not given) -11.4%
Cc1oc(C)c2c(=O)ccc3c(c12)OC(N)=C(C#N)C3c1ccc(F)cc1 (stereo not given) 1.74%
CCOC(=O)COn1c(=O)c(-c2ccc(Br)cc2)[n+]([O-])c2ccccc21 3.1%
Cc1ccc(-c2nc3ncccc3o2)cc1NC(=O)c1ccc([N+](=O)[O-])o1 -17.2%
CCN(CC)C(=O)Cn1c(=O)n(-c2ccccc2)c(=O)c2c3c(sc21)CCC3 1.37%
COc1ccc(Nc2nc(C)nc3sc4c(c23)CCC4)cc1O -29.4%
COc1cc(C(=O)OCC(=O)Nc2ccc(N3CCOCC3)cc2)ccc1OCC(C)C 1.41%
Cc1ccc(NC(=S)N/N=C2\CCCCC2C)cc1 (stereo not given) 0.346%
Cc1ccc(CNC(=O)Cn2cc(C(=O)c3ccc(Cl)cc3)c(=O)c3ccc(C)nc32)cc1 -28.8%
CN1CCN(c2nc3ccccc3nc2NS(=O)(=O)c2ccc(Br)cc2)CC1 -2.09%
Cc1ccc(NC(=O)CSc2ccccc2NC(=O)c2cccc(Cl)c2)cc1Cl -5.67%
CNC(=S)N/N=C(\C)c1ccc(Cl)s1 -3.1%
COc1ccc(CN(C(C)=O)c2cccc(C)c2C)cc1 -29.4%
CCCCN(C(=O)c1ccc([N+](=O)[O-])s1)c1c(N)n(CCCC)c(=O)[nH]c1=O 3.55%
CSc1nsc(/C=C/Nc2ccc(F)cc2)c1C#N -9.4%
Cc1cccc(CSc2cccc3cccnc23)c1 2.73%
CCOC(=O)c1cc2n(c1N)-c1ccccc1C2=O -16.6%
OCCCn1c(C2CCCN2c2nc(-c3ccc(Cl)cc3)cs2)nc2cc(Cl)c(Cl)cc21 (stereo not given) -3.45%
CCC(=Nc1ccccc1O)C1=C(O)CC(c2ccccc2)CC1=O (stereo not given) -8%
O=C1NC(c2ccccc2Br)=N/C1=C\c1ccco1 -25.1%
COc1ccccc1NC(=O)Cc1ccc(-c2ccccc2)cc1 3.04%
NC(=S)N/N=C/c1cccc(O)c1O -21%
CC1=C(n2nnc3ccccc32)C(c2ccccc2)C(C#N)=C(N)O1 (stereo not given) -5.98%
CCOc1ccccc1N1CC(c2nc3ccccc3n2Cc2c(C)cc(C)cc2C)CC1=O (stereo not given) -7.39%
N#CCSc1ccccc1NC(=O)COC(=O)CCNC(=O)c1ccc([N+](=O)[O-])cc1 -12%
N#Cc1ccccc1NC(=O)CSc1nc(-c2ccccc2)cc(C(F)(F)F)c1C#N -28.7%
Cc1ccc(S(=O)(=O)N2CCN(C(=O)CSC(=S)N3CCCC3)CC2)c(C)c1 1.16%
Cc1ccc(NC(=O)C2CCN(S(=O)(=O)c3ccc(Cl)c(C(F)(F)F)c3)CC2)nc1 1.5%
COc1ccc(C(=O)Nc2ccc3c(c2)N(C)C(=O)c2ccccc2S3)cc1OC -28.4%
COc1ccc(/C=C2\Oc3cc(OC(=O)N4CCOCC4)ccc3C2=O)c(OC)c1 -13.8%
CCn1c(CNC(=O)c2cc(OC)c(OC)c(OC)c2)cc2cc(C)ccc21 2.52%
Cc1sc2ncn(CC(=O)NCc3ccccc3)c(=O)c2c1C -23.3%
COC(=O)C1=C(Nc2ccc(C)cc2)C=C(C)C(C(=O)OC)C1c1cccc(OC)c1 (stereo not given) -20.5%
Cc1cc(N/N=C/c2ccc(O)cc2O)nc(-n2nc(C)cc2C)n1 2.91%
CC1(C)COC(Cn2c3ccccc3c3ccccc32)O1 (stereo not given) -25.3%
CCCCn1c(N)c(N(Cc2ccccc2OC)C(=O)c2ccc([N+](=O)[O-])s2)c(=O)[nH]c1=O -9.57%
CCC(=O)Nc1nonc1-c1nc2ccccc2n1Cc1ccccc1 -26.4%
CCOc1ccc(Br)cc1C(=O)Nc1ccc(C(=O)NCC(C)C)cc1 -8.08%
O=C(/C=C/c1ccco1)NC(=S)Nc1ccc(N2CCCC2)cc1 -28%
COc1ccc2oc(=Nc3ccccc3)c(-c3nc4ccccc4[nH]3)cc2c1 -13%
CCCCOc1ccc(/C=C/C2=CC(C)(C)NC(=S)N2)cc1OCC -3.97%
COc1ccc(CCNC(=O)CC2(CC3=NS(=O)(=O)c4ccccc4N3)CCCC2)cc1OC -0.97%

Potency, active:
OCC[n+]1ccc(/C=C/c2c[nH]c3ccccc23)cc1 8.2 µM
COc1ccccc1NS(=O)(=O)c1cc([N+](=O)[O-])ccc1N/N=C/c1sc(N2CCOCC2)nc1-c1ccccc1 2.06 µM
Cc1cc2nc3s/c(=C/c4ccc(-c5ccccc5C(=O)O)o4)c(=O)n3c2cc1C 20.6 µM
CCN1/C(=C/c2cccc[n+]2C)Sc2ccc(OC)cc21 18.4 µM
CCCCN(CCC(=O)O)c1ccc(/C=C/c2ccnc3ccccc23)cc1 18.4 µM
CN(C)S(=O)(=O)c1ccc2c(c1)/C(=C/c1cc3c([nH]1)CCCC3)C(=O)N2 2.23 µM
O=C(N/N=C/c1ccc([N+](=O)[O-])o1)c1cc2c(ccc3ccccc32)o1 9.2 µM
Cc1ccc(S(=O)(=O)CCSc2nc(C)cc(C(F)(F)F)c2C#N)cc1 15.8 µM
COc1cc(N2CCCC2)c(OC)cc1/C=C1/NC(=S)NC1=O 3.53 µM
N#C/C(=C\c1ccc(N2CCOCC2)o1)C(=O)NC1CCCCC1 15.8 µM
CC1CCN(c2ccc3c(c2)S(=O)(=O)c2cccc(C(=O)NCc4cccc(F)c4)c2C3=O)CC1 14 µM
CC[n+]1ccc(/C=C/c2c[nH]c3ccccc23)cc1 9.2 µM
Cc1ccc2nccc(/C=C/c3ccc(N(C)C)cc3)c2c1 5.8 µM
Cc1ccc2nc3sc(C(=O)N4CCCc5ccccc54)c(N)c3cc2c1 14 µM
O=C1/C(=C/c2c[nH]c3ccccc23)CCC/C1=C\c1c[nH]c2ccccc12 16.4 µM
CCc1sc(-c2cc3ccc(O)cc3oc2=O)nc1-c1ccc(C)cc1 4.11 µM
NC(=O)c1c(NC(=O)c2ccccc2)sc2c1CCN(Cc1ccccc1)C2 14 µM
CN1C/C(=C\c2ccc(N3CCOCC3)cc2)C(=O)/C(=C/c2ccc(N3CCOCC3)cc2)C1 18.4 µM
CC[n+]1c(C=C2C=C(C)OC(C)=C2)sc2ccccc21 2.31 µM
COc1ccc2nc3ccccc3nc2c1NC(=O)c1ccc(Cl)cc1Cl 3.53 µM
CN(C)c1ccc(/C=C/c2cc(/C=C/c3ccc(N(C)C)cc3)c3ccccc3n2)cc1 7.31 µM
O=C(NCCc1ccccc1Cl)c1ccc(Cn2c(=O)c3cccn3c3cccnc32)cc1 20.6 µM
COc1cccc(C2=CC(c3cccs3)n3nnnc3N2)c1 (stereo not given) 6.27 µM
Cc1sc(NC(=O)c2sc3nc4c(C)cccc4cc3c2N)c(C#N)c1C 17.7 µM
Cc1cccc2cc(C#N)c(SCC(=O)N3CC(=O)Nc4ccccc43)nc12 4.44 µM
O=C(Nc1ccc([N+](=O)[O-])cc1)C(Cc1ccccc1)N1C(=O)c2cccc3cccc(c23)C1=O (stereo not given) 12.5 µM
CCOC(=O)C1C(=O)C=C(/C=C/c2ccc(N(C)C)cc2)CC1c1ccccc1 (stereo not given) 10.3 µM
COc1ccccc1-c1cc(NC=O)c2ncc(-c3ccc(S(C)(=O)=O)cc3)n2c1 7.04 µM
CN1/C(=C\C=C(/C#N)C(=O)Nc2ccc(Cl)cc2)C(C)(C)c2ccccc21 3.14 µM
CN1/C(=C\C=C(/C#N)C(=O)Nc2ccccc2F)C(C)(C)c2ccccc21 20.6 µM
CC(C)OC(=O)c1c2c(n3ccccc13)C(=O)c1ccccc1C2=O 4.61 µM
CC(NC(=O)c1ccc(Nc2nc3ccccc3n3nnnc23)cc1)c1ccccc1 (stereo not given) 16.4 µM
Cn1c(/C=C/c2ccc([N+](=O)[O-])o2)nc2ccccc2c1=O 16.4 µM
Cc1ccc2nc(/C(C#N)=C/c3ccc(-c4ccc(F)cc4F)o3)[nH]c2c1 4.11 µM
CCCN1CCc2c(sc(NC(=O)c3ccc(S(=O)(=O)N(C)c4ccccc4)cc3)c2C(N)=O)C1 20.6 µM
CCN(CC)c1ccc(/C=C/c2ccnc3ccccc23)cc1 6.51 µM
Cc1cc(/C=C2\NC(=S)N(C)C2=O)ccc1N1CCCC1 12.5 µM
Cc1nc(C)c(C(=O)OCC(=O)Nc2ccccc2SCC#N)s1 15.8 µM
Nc1c(C(=O)N/N=C/c2cccnc2)oc2nc(-c3ccccc3)cc(-c3ccco3)c12 13 µM
O=C(NCC1CCCO1)c1nn2c(C(F)(F)F)cc(-c3cc(Br)cs3)nc2c1Br (stereo not given) 11.6 µM
COc1ccc2nc(SCC(=O)N3CC(=O)Nc4ccccc43)c(C#N)cc2c1 10.3 µM
CC(=O)/C(N=Nc1cc(C)ccc1O)=C(\C)O 20.6 µM
CCCOc1ccc(C(=O)Nc2cccc(NC(=O)c3ccc(Cl)cc3Cl)c2)cc1 16.4 µM
N#CCSc1ccccc1NC(=O)CN1C(=O)C2CC=CCC2C1=O (stereo not given) 14 µM
